Experiment [1] can be described thus: NCI Yeast Anticancer Drug Screen. Data for the rad50 strain (AID 155).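 Note: 0% = growth of vehicle-only cultures of the same strain.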 The settings on record: S. cerevisiae rad50 strain growth inhibition, active compounds read high. The method in brief:
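DNA repair mutant yeast, compound exposure, growth read-out; inhibition is taken relative to vehicle.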

Experiment [2] in a line: NCI Yeast Anticancer Drug Screen. Data for the mec2-1 strain (AID 157). The settings on record: S. cerevisiae mec2-1 strain, active compounds read high. The method, boiled down:
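Strain: mec2-1 (DNA repair/cell cycle alteration). Compound exposure, then growth measured; inhibition expressed relative to vehicle.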

Experiment [3] in a line: NCI Yeast Anticancer Drug Screen. Data for the sgs1 mgt1 strain (AID 161).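 Note: 0% = growth of cultures given vehicle only.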 The settings on record: S. cerevisiae sgs1 mgt1 strain, active compounds read high. The method, boiled down:
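Test agents were incubated with a DNA-repair-mutant yeast strain. Growth was then read and compared against vehicle-treated controls.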

The nature of experiment [4]: NCI Yeast Anticancer Drug Screen. Data for the cln2 rad14 strain (AID 165).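 Note: 0% = growth equal to vehicle treated cultures.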 The note with it: S. cerevisiae cln2 rad14 strain, active compounds read high. The method, boiled down: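 Compounds are applied to the cln2 rad14 yeast strain, and growth is then compared with that of vehicle-treated cultures to give inhibition.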
A short description of experiment [5]: NCI Yeast Anticancer Drug Screen. Data for the bub3 strain (AID 167). The note with it: S. cerevisiae bub3 mutant strain, active compounds read high. The method, boiled down:
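In this screen, a yeast mutant lacking normal mitotic checkpoint function is challenged with compound. Relative growth versus vehicle gives the inhibition value.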

The nature of experiment [6]: NCI Yeast Anticancer Drug Screen. Data for the mlh1 rad18 strain (AID 175). The note with it: S. cerevisiae mlh1 rad18 strain growth inhibition, active compounds read high. The method, boiled down:
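Read-out is yeast growth inhibition, calculated against vehicle-only controls. The compound was applied to a strain engineered with DNA damage repair alterations.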

Setting [7] is: at 5.0 µM (retest, dose inferred, filed as 0.5).
Setting [8] is: at 50.0 µM (retest, dose inferred, filed as 5.0).

Compounds without any hit were thinned out: in the full panel of roughly 79,000, 15% have a hit. Values without a mark were called inactive. The source made the active and inactive calls. Cut-off read from the data, not from the text of the source: active = growth inhibition above about 70%; inactive = the rest.

As to `COc1cc(C(=O)CBr)c2ccc(Cl)cc2n1`, the growth inhibition in experiment [1] (setting [7]) was 73% (active); in experiment [1] (setting [8]), 97% (active); in experiment [1] (at 50.0 µM), 84.8% (active); in experiment [2] (setting [7]), 90% (active); in experiment [2] (setting [8]) it was 98% (active); in experiment [2] (at 50.0 µM), 69.2%. Moreover, the growth inhibition in experiment [3] (setting [7]) is 94% (active); in experiment [3] (setting [8]), 97% (active); in experiment [3] (at 50.0 µM) it was 94% (active); in experiment [4] (setting [7]) it was 59%; in experiment [4] (setting [8]), 97% (active); in experiment [4] (at 50.0 µM), 95.3% (active). The growth inhibition is 87% (active) in experiment [5] (setting [7]); 97% (active) in experiment [5] (setting [8]); 70.3% (active) in experiment [5] (at 50.0 µM); 93% (active) in experiment [6] (setting [7]); 97% (active) in experiment [6] (setting [8]); 91.4% (active) in experiment [6] (at 50.0 µM).
As for `CCCN(CCC)C(=O)C(C)C`, the growth inhibition in experiment [1] (setting [7]) is 1%; in experiment [1] (setting [8]) it was -1%; in experiment [1] (at 50.0 µM) it was 9.95%; in experiment [2] (setting [7]) it was 2%; in experiment [2] (setting [8]) it was -4%; in experiment [2] (at 50.0 µM), -5.6%. The growth inhibition in experiment [3] (setting [7]) is -1%; in experiment [3] (setting [8]) it was -7%; in experiment [3] (at 50.0 µM) it was -5.3%; in experiment [4] (setting [7]) it was 0%; in experiment [4] (setting [8]), -4%; in experiment [4] (at 50.0 µM) it was 32.5%. Besides, the growth inhibition in experiment [5] (setting [7]) was -2%; in experiment [5] (setting [8]), -2%; in experiment [5] (at 50.0 µM) it was -13.1%; in experiment [6] (setting [7]), 3%; in experiment [6] (setting [8]), -3%; in experiment [6] (at 50.0 µM), 16.1%.
For the compound `CCCC(=O)OCC1CC2C=CC1C2` (stereo not given), the growth inhibition in experiment [1] (setting [7]) is 0%; in experiment [1] (setting [8]), -3%; in experiment [1] (at 50.0 µM) it was -6.25%; in experiment [2] (setting [7]) it was 0%; in experiment [2] (setting [8]) it was 2%; in experiment [2] (at 50.0 µM), -7.65%. Besides, the growth inhibition in experiment [3] (setting [7]) was 0%; in experiment [3] (setting [8]), -1%; in experiment [3] (at 50.0 µM) it was -18.3%; in experiment [4] (setting [7]), -7%; in experiment [4] (setting [8]), 3%; in experiment [4] (at 50.0 µM) it was 79.2% (active). The growth inhibition in experiment [5] (setting [7]) was -3%; in experiment [5] (setting [8]), 2%; in experiment [5] (at 50.0 µM), 15%; in experiment [6] (setting [7]), -1%; in experiment [6] (setting [8]) it was -5%; in experiment [6] (at 50.0 µM), -3.9%.
Consider `CN(CCC(=O)/C(=C\c1ccc(Cl)cc1)c1ccccc1)Cc1ccccc1`, for which the growth inhibition was 98% (active) in experiment [1] (setting [7]); 98% (active) in experiment [1] (setting [8]); 62.9% in experiment [1] (at 50.0 µM); 100% (active) in experiment [2] (setting [7]); 99% (active) in experiment [2] (setting [8]); 99% (active) in experiment [2] (at 50.0 µM). Moreover, the growth inhibition in experiment [3] (setting [7]) was 99% (active); in experiment [3] (setting [8]), 99% (active); in experiment [3] (at 50.0 µM) it was 98.2% (active); in experiment [4] (setting [7]), 98% (active); in experiment [4] (setting [8]), 98% (active); in experiment [4] (at 50.0 µM), 98.5% (active). The growth inhibition is 97% (active) in experiment [5] (setting [7]); 99% (active) in experiment [5] (setting [8]); 97.6% (active) in experiment [5] (at 50.0 µM); 99% (active) in experiment [6] (setting [7]); 99% (active) in experiment [6] (setting [8]); 98.5% (active) in experiment [6] (at 50.0 µM).
Consider `NC(=S)N/N=C1\CCCCc2ccccc21`, for which the growth inhibition in experiment [1] (setting [7]) was 5%; in experiment [1] (setting [8]), 85% (active); in experiment [1] (at 50.0 µM), 85.7% (active); in experiment [2] (setting [7]), -19%; in experiment [2] (setting [8]) it was 83% (active); in experiment [2] (at 50.0 µM), 89.5% (active). Besides, the growth inhibition in experiment [3] (setting [7]) is 4%; in experiment [3] (setting [8]), 87% (active); in experiment [3] (at 50.0 µM), 83.8% (active); in experiment [4] (setting [7]), 13%; in experiment [4] (setting [8]) it was 80% (active); in experiment [4] (at 50.0 µM) it was 83.8% (active). Also, the growth inhibition is 17% in experiment [5] (setting [7]); 88% (active) in experiment [5] (setting [8]); 79.1% (active) in experiment [5] (at 50.0 µM); 5% in experiment [6] (setting [7]); 91% (active) in experiment [6] (setting [8]); 84.2% (active) in experiment [6] (at 50.0 µM).
Regarding `CC(=O)N1C(c2[nH]c3ccccc3c2Cc2ccccc2)CCN1c1ccccc1` (stereo not given), the growth inhibition in experiment [1] (setting [7]) is -27%; in experiment [1] (setting [8]), 94% (active); in experiment [1] (at 50.0 µM) it was 84.9% (active); in experiment [2] (setting [7]), -14%; in experiment [2] (setting [8]), 98% (active); in experiment [2] (at 50.0 µM), 87% (active). Further, the growth inhibition in experiment [3] (setting [7]) is -20%; in experiment [3] (setting [8]) it was 94% (active); in experiment [3] (at 50.0 µM) it was 88.3% (active); in experiment [4] (setting [7]), -12%; in experiment [4] (setting [8]) it was 96% (active); in experiment [4] (at 50.0 µM), 85.7% (active). Further, the growth inhibition in experiment [5] (setting [7]) was -18%; in experiment [5] (setting [8]) it was 96% (active); in experiment [5] (at 50.0 µM), 87.5% (active); in experiment [6] (setting [7]), -27%; in experiment [6] (setting [8]) it was 95% (active); in experiment [6] (at 50.0 µM) it was 83.8% (active).
For `NNc1cccc(C(F)(F)F)c1`, the growth inhibition is 19% in experiment [1] (setting [7]); 90% (active) in experiment [1] (setting [8]); 83.7% (active) in experiment [1] (at 50.0 µM); -41% in experiment [2] (setting [7]); 54% in experiment [2] (setting [8]); 79.5% (active) in experiment [2] (at 50.0 µM). In addition, the growth inhibition in experiment [3] (setting [7]) is -16%; in experiment [3] (setting [8]), 28%; in experiment [3] (at 50.0 µM) it was 88.5% (active); in experiment [4] (setting [7]), 13%; in experiment [4] (setting [8]), 55%; in experiment [4] (at 50.0 µM), 50.1%. Also, the growth inhibition was -1% in experiment [5] (setting [7]); 97% (active) in experiment [5] (setting [8]); 88% (active) in experiment [5] (at 50.0 µM); 34% in experiment [6] (setting [7]); 93% (active) in experiment [6] (setting [8]); 83.5% (active) in experiment [6] (at 50.0 µM).
Regarding `CCc1nc(N)nc(N)c1-c1ccc(NCCCN)c([N+](=O)[O-])c1`, the growth inhibition was -15% in experiment [1] (setting [7]); -17% in experiment [1] (setting [8]); 69.7% in experiment [1] (at 50.0 µM); 17% in experiment [2] (setting [7]); -2% in experiment [2] (setting [8]); 44.8% in experiment [2] (at 50.0 µM). The growth inhibition in experiment [3] (setting [7]) is -19%; in experiment [3] (setting [8]), -36%; in experiment [3] (at 50.0 µM) it was 69.2%; in experiment [4] (setting [7]), -15%; in experiment [4] (setting [8]), -5%; in experiment [4] (at 50.0 µM) it was 69%. Besides, the growth inhibition in experiment [5] (setting [7]) is -44%; in experiment [5] (setting [8]) it was -18%; in experiment [5] (at 50.0 µM) it was 6.45%; in experiment [6] (setting [7]) it was -17%; in experiment [6] (setting [8]), -36%; in experiment [6] (at 50.0 µM), 82.5% (active).
With `CN(C)C1=C(Cl)C(=O)c2ccccc2C1=O`, the growth inhibition in experiment [1] (setting [7]) was 12%; in experiment [1] (setting [8]), 93% (active); in experiment [1] (at 50.0 µM), 47.7%; in experiment [2] (setting [7]), 14%; in experiment [2] (setting [8]), 87% (active); in experiment [2] (at 50.0 µM), 45.6%. Further, the growth inhibition in experiment [3] (setting [7]) is 14%; in experiment [3] (setting [8]), 93% (active); in experiment [3] (at 50.0 µM) it was 44.9%; in experiment [4] (setting [7]), 11%; in experiment [4] (setting [8]), 60%; in experiment [4] (at 50.0 µM), 34.8%. Further, the growth inhibition in experiment [5] (setting [7]) was 14%; in experiment [5] (setting [8]), 96% (active); in experiment [5] (at 50.0 µM), 82% (active); in experiment [6] (setting [7]), 15%; in experiment [6] (setting [8]), 87% (active); in experiment [6] (at 50.0 µM), 42.4%.
Turning to `O=C/C(Br)=C\c1ccccc1`, the growth inhibition in experiment [1] (setting [7]) is 36%; in experiment [1] (setting [8]), 99% (active); in experiment [1] (at 50.0 µM) it was 55.2%; in experiment [2] (setting [7]) it was 20%; in experiment [2] (setting [8]), 99% (active); in experiment [2] (at 50.0 µM) it was 99.2% (active). In addition, the growth inhibition is 25% in experiment [3] (setting [7]); 99% (active) in experiment [3] (setting [8]); 49.5% in experiment [3] (at 50.0 µM); 12% in experiment [4] (setting [7]); 99% (active) in experiment [4] (setting [8]); 98.4% (active) in experiment [4] (at 50.0 µM). The growth inhibition in experiment [5] (setting [7]) was 26%; in experiment [5] (setting [8]) it was 99% (active); in experiment [5] (at 50.0 µM), 48.4%; in experiment [6] (setting [7]) it was 16%; in experiment [6] (setting [8]) it was 99% (active); in experiment [6] (at 50.0 µM) it was 7.45%.
